Data on 52 molecules can be found in PubChem BioAssay AID2326 (National Center for Advancing Translational Sciences (NCATS), 2010).

About 1,100 (0.41%) of roughly 270,000 compounds were called active. Entries that show only a call come without a potency. About 3% were inconclusive and are not listed. Calls come from the whole dose curve. Only a selection was taken, and actives are over-represented in it overall.
Potency is the fitted concentration of half-maximal effect.

This assay in a line: qHTS Assay for Inhibitors of Influenza NS1 Protein Function. Note: actives are rising curves; nearly all actives have a fitted effect of over 50% in size. To be noted: series mostly up to 46.1 µM. The text has this: NIH Chemical Genomics Center [NCGC]
NIH Molecular Libraries Probe Centers Network [MLPCN]
Assay Submitter (PI): Daniel Engel
Influenza is a world-wide public health problem and emerging forms of the virus have the potential to cause a pandemic of equal or greater magnitude to the outbreaks recorded in 1918, 1957 or 1968. Vaccine development is proceeding and there also exist two classes of anti-influenza compounds. However these therapeutic modalities are neither fully effective nor widely enough available to fulfill global needs. In addition their potential usefulness against newly emergent strains is not known. Efforts are needed to develop novel agents against influenza virus, including broad-spectrum agents. Identification of small molecules that inhibit NS1 function either directly or by interfering with specific cellular pathways may be a key to increasing our defense against the virus.
We have miniaturized and optimized a cell based assay in which NS1 from influenza A is expressed in the budding yeast S. cerevisiae. NS1 is a multi-functional protein that counters the host innate immune response and facilitates viral versus cellular gene expression. Expression of NS1 causes a pronounced slow growth phenotype in yeast due to its intrinsic molecular activities. Small molecules that suppress the slow growth phenotype can be identified by a straightforward growth recovery assay using optical density (OD) as the measurement. The same yeast strain not expressing NS1 was used as positive control in the yeast growth recovery assay.
The yeast S. cerevisiae control and NS1 expressing cells were kindly supplied by laboratory of Dr. Daniel Engel, University of Virginia. Yeast starter cultures were stored in single use aliquots at -80C.
1. Yeast culture medium per liter: 1.2 g Yeast Nitrogen Base (w/out amino acids and Ammonium Sulphate), 5.0g Ammonium Sulphate, 0.77g -URA DO (drop-out) Supplement, adjust pH to 6.0. Adjust to 2% glucose prior to inoculating with yeast.
2. Yeast assay medium: 1.2 g Yeast Nitrogen Base (w/out amino acids and Ammonium Sulphate), 5.0g Ammonium Sulphate, 0.77g -URA DO (drop-out) Supplement, adjust pH to 6.0. Adjust to 2% D-galactose prior to inoculating with yeast.
1. Inoculate 100 mls of yeast culture medium with 1 ml of frozen yeast aliquote. Incubate overnight at 30C, 250RPM.
2. Harvest overnight culture at 4000 RPM and wash pellet with 15 mls H2O 3x.
3. Re-suspend washed pellet in 10 mls of yeast assay medium.
4. Prepare a 1:100 dilution of re-suspended culture in yeast assay medium.
5. Dispense 3.5 ul per well of reagents in step 4 in columns 2-48 in a black clear bottom 1536 well plate.
6. Dispense 3.5 ul per well of yeast assay medium in column 1 only.
7. Transfer 23 nl of compound per well.
8. Dispense 3.5 ul per well of yeast assay medium in columns 1-48.
9. Read plate using Viewlux protocol for optical density 600 (OD600) using excitation filter 600nm.
(In general: Quantitative high-throughput screening tests each substance at several concentrations.)
As for `CCC(NC(=O)c1cc(COc2ccc(F)c(F)c2)on1)c1ccncc1` (configuration not stated), the Potency result was “inactive”. The same measure for `O=C1c2cccc(OCC(=O)N3N=C(c4cccs4)CC3c3ccc(F)cc3)c2CCN1Cc1ccccc1` (configuration not stated): 5.01 µM (active); for `CCOC(=O)C(Cc1ccc(N)cc1)N1C(=O)c2ccccc2C1=O` (configuration not stated): “inactive”. Regarding `CC(C)OC(=O)c1c(NC(=O)c2ccco2)sc2c1CCCC2`, the Potency result is “inactive”. Consider `CCN1CCN(c2nc(Nc3cc(OC)ccc3OC)nc(Nc3cc(OC)ccc3OC)n2)CC1`, for which the Potency result is “inactive”. Take `COc1ccc(C(=O)CSc2nnc(-c3ccco3)o2)cc1`: the Potency result was “inactive”. With `COc1ccc(Cn2c(=S)[nH]c3cc(C(=O)N4CCCCC4)ccc3c2=O)cc1`, the Potency entry is “inactive”.

`CCCCNC(=O)CCn1nc(-c2ccc(Cl)cc2)ccc1=O`: the Potency entry is “inactive”. `COc1ccc(-n2nc(C(=O)NCC(=O)N3CCCCCC3)c3ccccc3c2=O)cc1Cl`: the Potency entry is “inactive”. With `Cc1cc2cc(CNC(=O)c3cccs3)ccc2[nH]1` the figure was 7.08 µM (active); with `c1ccc(Nc2nc(N3CCOCC3)c3ccccc3n2)cc1`, “inactive”; with `CCS(=O)(=O)Nc1ccc(C(=O)NCCSc2ccccc2)cc1`, “inactive”. For the molecule `Cc1ccc(NC(=S)Nc2ccc(F)cc2)cc1`, the Potency entry was “inactive”. `O=C(Nc1ncc([N+](=O)[O-])s1)C1COc2ccccc2O1` (configuration not stated): the Potency result was “inactive”.

For the molecule `Cc1cccc(N2C(=O)N3[C@H](c4ccc(F)cc4)[C@@H]4C(=O)N(C5CCCCC5)C(=O)[C@@H]4[C@]3(Cc3ccccc3)C2=O)c1`, the Potency result was “inactive”.

With `COC(=O)C1=C(C)N=C2SC(C)C(=O)N2C1/C=C/c1ccccc1` (configuration not stated), the Potency is 11.2 µM (active). With `COc1ccc(CNS(=O)(=O)c2ccc(NC(=O)N3CCCCC3)cc2)cc1` the entry was “inactive”; with `O=C(/C=C/c1ccco1)NC(=S)N1CCCCC1`, “inactive”. In the case of `CCc1ccc(S(=O)(=O)Nc2cc3c(cc2N2CCCCC2)n(C)c(=O)c(=O)n3C)cc1`, the Potency was 2.82 µM (active).

With `Cc1ccc(O)c(/C=N/NC(=O)COc2ccc3c(C)cc(=O)oc3c2)c1`, the Potency result was “inactive”. `O=c1[nH]c(N2CCOCC2)nc2ccccc12`: the Potency entry was “inactive”. As for `Cc1ccccc1C(=O)N1CCC(C(=O)Oc2ccc(C#N)cc2)CC1`, the Potency result is “inactive”.

Turning to `COc1ccc(Nc2nc(Cl)nc(NCc3ccco3)n2)cc1`, the Potency result was “inactive”.

Consider `CN(C)c1ccc(/C=C/C(=O)c2ccc(O)cc2)cc1[N+](=O)[O-]`, for which the Potency entry is “inactive”. On to `Cc1cccc(-n2c(SCC(=O)Nc3cccc(S(=O)(=O)NC4=NCCCCC4)c3)nc3ccccc3c2=O)c1C`, for which the Potency was 22.4 µM (active). In the case of `CC(=O)Oc1ccc(-c2cccc(C(=O)N3CCCCC3)c2)cc1`, the Potency entry was “inactive”. As for `COc1ccc(-c2nnc(SCC(=O)c3cccs3)o2)c(OC)c1`, the Potency result was “inactive”. Take `COc1ccc(CNC(=O)[C@H](Cc2c[nH]c3ccccc23)NC(C)=O)cc1OC`: the Potency result was “inactive”. Turning to `CCC1CCCCN1CCCNC(=O)Cn1nc(-c2ccccc2)ccc1=O` (configuration not stated), the Potency result is “inactive”. With `CC(=O)Nc1ccc(S(=O)(=O)Nc2cc(C)cn(Cc3ccc(C)cc3)c2=O)cc1` the entry was “inactive”. As for `O=c1c2cc(Br)ccc2nc(-c2cccc(Cl)c2)n1O`, the Potency entry is “inactive”. Regarding `O=[N+]([O-])c1ccc(O)c(/C=N/Nc2ccccc2[N+](=O)[O-])c1`, the Potency entry is “inactive”. As to `O=C(CN1C(=O)S/C(=C\c2ccccc2Cl)C1=O)NC1C=CS(=O)(=O)C1` (configuration not stated), the Potency entry is “inactive”. Consider `O=C(Nc1nnc(C2CC2)s1)c1cc(Cl)sc1Cl`, for which the Potency result was “inactive”. For the molecule `O=C(CNC(=O)c1ccc(F)cc1)c1ccccc1`, the Potency result is “inactive”.

As to `O=C(Nc1ccc(S(=O)(=O)N2CCCCCC2)cc1)c1c(F)cccc1F`, the Potency entry is “inactive”.

On to `O=C(O)CC(Cn1cnnn1)c1ccccc1` (configuration not stated), for which the Potency is 8.91 µM (active). Consider `CN(Cc1cnccn1)C(=O)c1cc(COc2cccc(C(F)(F)F)c2)on1`, for which the Potency result is “inactive”. `Cc1cccc(Nc2nc(-c3ccccc3)cs2)n1`: the Potency result is “inactive”. As to `O=C(/C=C/c1ccc(Cl)c([N+](=O)[O-])c1)c1ccc(O)cc1`, the Potency entry is “inactive”. In the case of `CCc1ccc(-c2nc(SCC(=O)NC3CCCC3)n[nH]2)cc1`, the Potency entry is “inactive”. With `S=C(Nc1cccc(Cl)c1)Nc1ccc2c(c1)OCCO2` the entry was “inactive”; with `Cc1ccc(O)c(CNc2nc3ccccc3[nH]2)c1`, “inactive”; with `O=S(=O)(c1ccc(OCC(O)CN2CCN(c3ccccc3Cl)CC2)cc1)N1CCOCC1` (configuration not stated), 1.26 µM (active). Turning to `Cc1ccc(C(=O)Nc2nnc(C3=COCCO3)o2)cc1C`, the Potency entry was “inactive”. With `COC(=O)c1c(NC(=O)CCCC(=O)O)sc2c1CCCCC2`, the Potency entry was “inactive”. Consider `C[C@@H](C(=O)Nc1ccc2ccccc2c1)[C@@H]1C[C@@]1(C)[C@@H](NC(=O)c1cccnc1)c1ccccc1`, for which the Potency is 12.6 µM (active). `C=CCn1c(C23CC4CC(CC(C4)C2)C3)n[nH]c1=S`: the Potency result is “inactive”. With `C[C@@]12C(=O)N(c3cccc(Br)c3)C(=O)N1[C@H](c1ccc(Cl)cc1)[C@@H]1C(=O)N(C3CCCCC3)C(=O)[C@@H]12` the entry was “inactive”; with `COc1ccc(CN(C)C(=O)Cc2c[nH]c3ccccc23)c(OC)c1OC`, “inactive”. For the molecule `Cc1cccc(-n2ncc(Cl)c(Cl)c2=O)c1`, the Potency entry was “inactive”.

Take `O=C(/C=C/c1ccc([N+](=O)[O-])o1)NNC(=O)c1ccc(F)cc1`: the Potency entry is “inactive”.
